HT1080NT lethal: qHTS for induction of synthetic lethality in tumor cells producing 2HG: qHTS for the HT-1080-NT fibrosarcoma cell line. Potency, µM (top dose mostly 46.1 µM), for the others: top-dose activity, negative = less viability, actives largely listed as cytotoxic. 1.6% of 360,000 active. HT-1080-NT fibrosarcoma viability, CellTiter-Glo ATP luminescence, 48 h;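 note: NT is the 2HG producing partner of a matched IDH1 knockdown line; potency is the fitted concentration of half-maximal effect; 0% = DMSO-treated cells and -100% = media-only wells without cells; nearly all actives have a fitted effect of over 55% in size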
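HT-1080-NT fibrosarcoma cells (2HG-overproducing), 750 cells/well in RPMI with 5% FBS, dosed after 2 h and incubated 48 h at 37C. CellTiter-Glo luminescence normalized to DMSO and no-cell wells; concentration-response curves fitted and classed.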
DT40 TDP1 no CPT: qHTS for Inhibitors of human tyrosyl-DNA phosphodiesterase 1 (TDP1): qHTS in cells in absence of CPT; DT40 Tdp1-/- hTDP1 cells, no CPT, ATP luminescence, 48 h; Potency, µM (top dose mostly 46.2 µM), for the others: at the highest dose activity change, negative = growth inhibition, hits mostly inhibitors; 15% of 420,000 active; note: potency is the fitted concentration of half-maximal effect; nearly all actives have a fitted effect of over 55% in size
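Chicken DT40 Tdp1-/- cells stably complemented with human TDP1 were seeded at 400 cells/well with DMSO in place of 20 nM camptothecin. After compound pinning, cells grew at least 48 hr at 37 °C; viability read by CellTiter-Glo luminescence.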
ALOX12 inh: Primary qHTS assay for inhibitors of human arachidonate 12S-lipoxygenase (ALOX12): Round 2; 1.1% of 580,000 active; purified 12hLO, xylenol orange hydroperoxide absorbance; Potency, µM (doses to about 108 µM), for inactives: at the top dose activity change, negative = inhibition, actives largely listed as inhibitors; AID 1671190, 2021; Polyunsaturated fatty acid lipoxygenase ALOX12 (Homo sapiens), P18054; note: potency is the fitted concentration of half-maximal effect
Target sequence (P18054 whole entry, looked up): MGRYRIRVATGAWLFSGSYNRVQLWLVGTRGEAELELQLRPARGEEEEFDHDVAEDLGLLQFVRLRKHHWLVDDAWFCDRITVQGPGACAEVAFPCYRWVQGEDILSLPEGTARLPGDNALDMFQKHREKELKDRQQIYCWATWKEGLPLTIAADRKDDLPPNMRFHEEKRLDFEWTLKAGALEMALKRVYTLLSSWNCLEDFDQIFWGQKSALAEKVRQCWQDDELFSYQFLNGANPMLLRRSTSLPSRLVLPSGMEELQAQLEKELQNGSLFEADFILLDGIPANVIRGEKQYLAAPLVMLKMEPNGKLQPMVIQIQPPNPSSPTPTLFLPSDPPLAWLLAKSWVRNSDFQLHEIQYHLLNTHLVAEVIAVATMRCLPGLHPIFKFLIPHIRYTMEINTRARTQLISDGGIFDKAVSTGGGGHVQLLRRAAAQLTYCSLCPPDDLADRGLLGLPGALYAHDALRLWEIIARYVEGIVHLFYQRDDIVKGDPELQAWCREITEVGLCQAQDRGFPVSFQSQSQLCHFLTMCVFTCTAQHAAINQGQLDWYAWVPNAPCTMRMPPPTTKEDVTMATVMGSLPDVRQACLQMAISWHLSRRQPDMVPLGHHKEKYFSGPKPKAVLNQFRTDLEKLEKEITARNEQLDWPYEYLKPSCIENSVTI
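Purified human 12hLO at 150 nM in 25 mM Hepes, 0.01% Triton X-100, pH 7.0, preincubated 15 min at room temperature with compound. Reaction started with 40 uM arachidonic acid, 30 min at room temperature. Hydroperoxide measured by Fe-xylenol orange, 573/405 nm absorbance ratio.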
IL1B secr inh: qHTS for Inhibitors of Inflammasome Signaling: IL-1-beta AlphaLISA Primary Screen. 4.7% of 360,000 active. activity change, % at 57.5 µM. THP-1 LPS/ATP IL-1B secretion, AlphaLISA, 16 h; active compounds read low. AID 743279, 2014; in the data active = activity change below about -50%; inconclusive = mostly about -30% to -49%
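Secreted IL-1B measured by AlphaLISA bead assay after 16 h compound exposure of THP-1 cells; compounds (final up to 57.5 uM) added 1 h before LPS (250 ng/mL) and ATP (1.25 mM) stimulation; lower signal means less secretion.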
HT1080 IDH1KD tx: qHTS for induction of synthetic lethality in tumor cells producing 2HG: qHTS for the HT-1080-IDH1KD cell line; HT-1080 IDH1 knockdown viability, ATP luminescence, 48 h; 2% of 360,000 active; Potency, µM (series often up to 46.1 µM), inactives show at the highest dose activity, negative = toxicity, usual class: cytotoxic;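 note: potency is the fitted concentration of half-maximal effect; 0% = DMSO wells and -100% = cell-free medium wells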
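After a 2 h attachment period, IDH1KD HT-1080 cells took pin-transferred compound for 48 h at 37 °C; ATP-based luminescence after 10 min room-temperature reagent incubation reported viability.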
DT40 TDP1 CPT: qHTS for Inhibitors of human tyrosyl-DNA phosphodiesterase 1 (TDP1): qHTS in cells in presence of CPT | 12% of 420,000 active | Potency, µM (series often up to 46.2 µM), for the others: at the highest dose activity change, negative = growth inhibition, usual class: inhibitors | AID 686979, 2013 | chicken DT40 Tdp1-/-;hTDP1 cells + 20 nM CPT, ATP luminescence, 48 h; note: potency is the fitted concentration of half-maximal effect; nearly all actives have a fitted effect of over 55% in size
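Chicken DT40 Tdp1-/- cells stably complemented with human TDP1 were seeded at 400 cells/well in medium containing 20 nM camptothecin, exposed to pin-transferred compounds, and grown at 37 °C for at least 48 hr. Viability was read as ATP luminescence.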
The depositor's hits bear a star; u = inconclusive; x = no result shown; [ ] = dose if it differs, or a comment. Many of the other results were omitted from the sample, so hits are more common in it than they were. Unless noted, calls come from the whole dose curve; as a rule, active = well fitted curve in the direction sought with a large enough effect; inconclusive = small, poorly fitted or top-dose-only effect, or another doubt; inactive = no such curve, though single readings can be large; an effect the other way counts as inactive or inconclusive. Unless noted, % is set by controls: 0 for no effect and ±100 for the full control effect.

SMILES	HT1080NT lethal	DT40 TDP1 no CPT	ALOX12 inh	IL1B secr inh	HT1080 IDH1KD tx	DT40 TDP1 CPT
Cc1ccc(C(=O)NCCn2nc(-c3ccc(Cl)cc3)ccc2=O)cc1C	x	x	15%	x	x	x
Cc1[nH]nc2c1C1(C(=O)N(Cc3ccc(Cl)cc3)c3ccccc31)C(C#N)=C(N)O2 (stereo not drawn)	u	26µM*	u	-16	u	23µM*
Cc1ccc2c(c1)C(c1ccccc1)N(C(=O)COc1ccc(Cl)cc1Cl)CC(=O)N2 (stereo not drawn)	x	21µM*	3%	x	x	21µM*
O=C(N/N=C(\Cc1ncc[nH]1)c1ccccc1)c1cccnc1	u	4.6µM*	4%	101	u	4.6µM*
Cc1ccc(C)c(N2CCN(S(=O)(=O)c3ccc(C(=O)N(C)C)s3)CC2)c1	x	16µM*	-6%	x	x	18µM*
COc1ccc(CNC(=O)CCCn2ccc3cc(S(=O)(=O)N4CCCC4)ccc32)cc1	u	12µM*	-5%	37	u	18µM*
Cc1ccc(CNC(=O)O[C@H]2CC[C@@]34CCCN3C(=O)CCC[C@H]4[C@H]2Cc2ccccc2)o1	x	x	-21%	x	x	x
Cc1cnc(CCNC(=O)c2n[nH]c(=O)c3ccccc23)n1C1CCCCC1	x	x	69%	x	x	x
CCc1cccc(NC(=O)CCC2CCCCC2)c1	x	x	5%	x	x	x
O=C(NCC(c1ccco1)N1CCCCC1)c1cc2c(s1)CCCC2 (stereo not drawn)	2%	16µM*	304%	16	19%	18µM*
CN(C)CCCN(C(=O)c1ccco1)c1nc2c(F)cccc2s1	-30%	u	-12%	-15	u	u
CCN(Cc1ccccc1)S(=O)(=O)c1ccc(C(=O)N(CCCN(C)C)c2nc3cc4c(cc3s2)OCCO4)cc1	-18%	u	u	-95*	u	u
O=C(NNc1nc(N2CCOCC2)nc(N2CCOCC2)n1)c1ccccc1	8%	u	3%	-1	14%	u
CC(C)Cc1ccc(CN2CCCC(NC(=O)CCN3CCCCC3=O)C2)cc1 (stereo not drawn)	-15%	u	13%	21	-5%	u
O=C(CN(C(=O)c1ccc(Cl)cc1)C1CCCCC1)Nc1ccc(Cl)c([N+](=O)[O-])c1	u	15µM*	-19%	u	u	16µM*
CC1CC(C)CN(C(=O)C(C)Cl)C1 (stereo not drawn)	x	x	-25%	x	x	x
O=C(Nc1ccc2c(N3CCOCC3)ncnc2c1)c1ccc(Br)o1	x	x	66%	x	x	x
COC(=O)c1cn([C@H]2CO[C@H]3[C@@H]2OC[C@H]3OC(=O)Nc2ccccc2)nn1	x	x	-1%[176 µM]	x	x	x
COc1cccc(Sc2cc(N3CCOCC3)nc(-c3ccccc3)n2)c1	-2%	-32%	90%	-13	-10%	u
CCN(C(=O)c1cc(Cl)ccc1OC)C1CCCCC1	-3%	23µM*	0%	18	-15%	u
Cc1cccc(OCC2(CNCc3c(C)noc3C)C[C@@H](O)[C@@H](O)C2)n1 (stereo partly drawn)	x	x	32µM*	x	x	x
N#Cc1cccc(NC(=O)N[C@H]2[C@H](O)[C@@H](N3CCC(Cc4ccccc4)CC3)[C@@H]3OC[C@H]2O3)c1	x	x	45µM*	x	x	x
Cc1ccc(SC(C)C(=O)NC(C(C)C)C(C)C)cc1 (stereo not drawn)	x	x	2%	x	x	x
Cc1ccc(S(=O)(=O)C(C#N)c2nc3ccccc3nc2N2CC(C)OC(C)C2)cc1C (stereo not drawn)	-13%	15µM*	-53%	18	-20%	u

Source: PubChem
